According to paper PMC13494018:

B1: design_611_394c5ea9-a0d3-47c4-9d48-89ba6a28fdd0_749_dldesign_0_cycle1_af2pred (protein)
chain: AAAEAAAERARQAAKAAMKSLTLAYEALGKPEQAKEDIAKVEKAIEEDPEKGAALARELAAQAAREAIKANAA
B2: design_611_394c5ea9-a0d3-47c4-9d48-89ba6a28fdd0_1153_dldesign_0_cycle1_af2pred (protein)
chain: MEEKKKKIEEEANKVIEEATKVAELAKKHPAMRPALIAANAAISMANNAIRNIENVESAEKQLKVAKALMEYAKATAKALLAAA
B3: design_611_394c5ea9-a0d3-47c4-9d48-89ba6a28fdd0_1130_dldesign_0_cycle1_af2pred (protein)
chain: MEEELKKISQAAAQAQQAAIDAKDPALRAELAQAAVEIMKLMDKAAKSTPEEAKKLAEEAEKIAEEAQKKAKASG
B4: design_611_394c5ea9-a0d3-47c4-9d48-89ba6a28fdd0_1683_dldesign_0_cycle1_af2pred (protein)
chain: DEAEELVRLVEEARALAIDPATRGQGVTLFLLVGIRSGPAVRAAAVEAARAAREAAALPPEERARRLEELAARVIAAIRAEA
B5: design_611_394c5ea9-a0d3-47c4-9d48-89ba6a28fdd0_1469_dldesign_0_cycle1_af2pred (protein)
chain: GKERAVEIMRRGLTEVAKEALKVSPEVAGVVQTALAKAIGAAAESMEKALEVLKKGAEEAEKLDPEIGKKVREVLKKVEEAYKE
B6: design_611_394c5ea9-a0d3-47c4-9d48-89ba6a28fdd0_2213_dldesign_0_cycle1_af2pred (protein)
chain: GQELLAQAQKELKEGKALMKEGKYKEALAKFTQAANLAAKAAAAYADQPIAKQANAVLAEAVENMAKAQALID
B7: design_611_394c5ea9-a0d3-47c4-9d48-89ba6a28fdd0_940_dldesign_0_cycle1_af2pred (protein)
chain: MKVEEAGNKAKALLVATANAAIAADPARAQEIAKKMAEGIEKIDKLTEEEKKKLDEYSEEEQAKKVEELGKELAKEIA
B8: design_611_394c5ea9-a0d3-47c4-9d48-89ba6a28fdd0_765_dldesign_0_cycle1_af2pred (protein)
chain: SSREGAAQLLLDVAKQAAAALKAAGGDEERAKKILEEAKKAAATTFEETQKALAKAAREAVKYQAAVEAA
B9: design_611_394c5ea9-a0d3-47c4-9d48-89ba6a28fdd0_2343_dldesign_0_cycle1_af2pred (protein)
chain: AQALADQQLIATVKAALKNAEELYKKDKKAGAKAFAAAAEVAKLAIEGSSAAAKPELKALEKKAKENEKKAKEDA
B10: design_612_bdadb936-3f14-48ad-830f-718e38d81c30_198_dldesign_0_cycle1_af2pred (protein)
chain: DAAVAQGQKLRDAALAALAAATTLAQFNAAAQQGLAALAQITALIVAHPEAGPQLQKLAAEVLAAIEAARARALAA
B11: design_611_394c5ea9-a0d3-47c4-9d48-89ba6a28fdd0_1121_dldesign_0_cycle1_af2pred (protein)
chain: SSSYEEVTAEMAAITAKAQEGVEAAKKDPAEAKKIAAEIAAKAKEIAASGFSEGAAQMAKNAAARVQKVIDAELAK
B12: design_611_394c5ea9-a0d3-47c4-9d48-89ba6a28fdd0_2077_dldesign_0_cycle1_af2pred (protein)
chain: ASEELLKEAVTLNMRLAVEFPEVAKYARAAAHYLMAGDAEKAVESAEKMLEEAKKAGPEAAALAEKALKATKAAAADQAAER
B13: design_611_394c5ea9-a0d3-47c4-9d48-89ba6a28fdd0_2413_dldesign_0_cycle1_af2pred (protein)
chain: TAEQVEKLKERAIERLKKAAELDKEAAEELLKLYEEMKKVSENLGEAALLAAKAAAIAKNPEARALASQALADLSQAAILAAA
B14: design_611_394c5ea9-a0d3-47c4-9d48-89ba6a28fdd0_2254_dldesign_0_cycle1_af2pred (protein)
chain: GKEEAQKLVEEAREAAKKAKEYTAKALAEDLEAEGAKSWAALNEALAKASQAAQLDPELGSAAIAEVVETAKEIKEKLDAAKAA
B15: design_611_394c5ea9-a0d3-47c4-9d48-89ba6a28fdd0_2091_dldesign_0_cycle1_af2pred (protein)
chain: RAALEEALAKARELAEKVGEEDPEVAKEVLELIDKAAATSPATGLYYLLQALELMSRYAKESGSEVAREAAEALRAAVAIWSRLAIA
B16: design_611_394c5ea9-a0d3-47c4-9d48-89ba6a28fdd0_2003_dldesign_0_cycle1_af2pred (protein)
chain: GELKEQTAQLLETAIQAAKLSAKQAQAAIKAATIAGSQSPETKEISEEYGKKAIEAAKKSAEEAQKVIKEWLKLVKE
B17: design_611_394c5ea9-a0d3-47c4-9d48-89ba6a28fdd0_637_dldesign_0_cycle1_af2pred (protein)
chain: SEETKEVAEAAVNAAEQAIKLAKELGDKEIEEKAKKLKEEAKKAAKKGAEALPEAKKLAREAFTLAAKALALYAKAKA
B18: design_611_394c5ea9-a0d3-47c4-9d48-89ba6a28fdd0_1531_dldesign_0_cycle1_af2pred (protein)
chain: AQAQVEAMARNAAAGMRALARADGHPDVGEEMAALVLADPVEGARRAVELARERLSPEVAAAVAEIARIQIETA
B19: design_611_394c5ea9-a0d3-47c4-9d48-89ba6a28fdd0_1682_dldesign_0_cycle1_af2pred (protein)
chain: SAALEELREKGKAEANALISASMKAAAAGLAGDAATAAAAAATIEANAKEAKEKAKEYPEAKEYYEKAAKVNTQLAEGAKLL
B20: design_612_bdadb936-3f14-48ad-830f-718e38d81c30_35_dldesign_0_cycle1_af2pred (protein)
chain: SEAEKEAAKAEVRALGAQALDVALRAAARQGAPVAELAAVVQQISQLVDQGIALVEKGDLEAGLALAQQALQLAQQFAA
B21: design_611_394c5ea9-a0d3-47c4-9d48-89ba6a28fdd0_2334_dldesign_0_cycle1_af2pred (protein)
chain: MTPAEAQLQAGEVFLRAAEQALKAGNYESAIKLAELAIEAAKQAKKLAKAAGDEATAKKAEEVEKKAKEVLKKAKE
B22: design_611_394c5ea9-a0d3-47c4-9d48-89ba6a28fdd0_1184_dldesign_0_cycle1_af2pred (protein)
chain: GEAARERGEELVKEAEAALAAAKAAAAADPAAGLAAANAAIGLAVERMEELARLGPEARPAIERLTAIATELSKLALALKAAL
B23: design_611_394c5ea9-a0d3-47c4-9d48-89ba6a28fdd0_1787_dldesign_0_cycle1_af2pred (protein)
chain: AAAAIAAATTGMNIAKKNANTLLAQAEATGNAGLADAAKVAADIVKANAKAAAKLADADTGAALVKDAEDFAKATNAKIAAVKAKA
B24: design_611_394c5ea9-a0d3-47c4-9d48-89ba6a28fdd0_1101_dldesign_0_cycle1_af2pred (protein)
chain: MGGELLLDVMRAAAEAQREIAELGKEKGIPEEVTQALINRVSAAVAAVAKAAIAGDDAAKAAAAAARAAIDATLAEARAL
B25: design_611_394c5ea9-a0d3-47c4-9d48-89ba6a28fdd0_1178_dldesign_0_cycle1_af2pred (protein)
chain: AELLAAAGELAVEAARYAAEADRFGPEAAPAAELFREAQKLAVQANQNPATAAEYYAKAKELMKKGKELMKKAKA
B26: design_611_394c5ea9-a0d3-47c4-9d48-89ba6a28fdd0_785_dldesign_0_cycle1_af2pred (protein)
chain: LKAEAEKLAKEAAAKAKEAAAAGDAVAALAYQAAANMARSALRADPESAAKLLEVGRALKQQGDATHAAFKA
B27: design_611_394c5ea9-a0d3-47c4-9d48-89ba6a28fdd0_908_dldesign_0_cycle1_af2pred (protein)
chain: AAAAARAAAVAAAEAAAAEAIKELKAAAEEAKTATPEEAAKLMNEMLAKASRQALAMQASGDPAAAAAGARLIAAAVEYAKEIDEAIR
B28: design_611_394c5ea9-a0d3-47c4-9d48-89ba6a28fdd0_1764_dldesign_0_cycle1_af2pred (protein)
chain: MLAEEARKYAEKGAEGEDSEEWFAKAAELYAQALLTSEEEARATFEALREVAERYPEKAEKVYAAISRGVQLAAQQAL
B29: design_611_394c5ea9-a0d3-47c4-9d48-89ba6a28fdd0_1238_dldesign_0_cycle1_af2pred (protein)
chain: SAADEQAKAIAVASTQSILDQAKKILEEHPEIKEEGEKLVEEIKKLLEKAKTGDAATASKALSESLELYGKLAELAK
B30: design_611_394c5ea9-a0d3-47c4-9d48-89ba6a28fdd0_1995_dldesign_0_cycle1_af2pred (protein)
chain: AELAKQIAKKVMETAIKIAEEETPEAGIEAGKRAAMTAVALGDLETAEETIERVVEIARKKDPEAAERAREELEAAYARALAAVAAS
B31: design_612_bdadb936-3f14-48ad-830f-718e38d81c30_88_dldesign_0_cycle1_af2pred (protein)
chain: AAAAAAGEAALARLETEGAAAAAAAAADPAAAGEEIERVLALQAEVARAHPSVAAEAAAIARRYNAAIARAVVAA
B32: design_611_394c5ea9-a0d3-47c4-9d48-89ba6a28fdd0_1623_dldesign_0_cycle1_af2pred (protein)
chain: SAEVLAAAEKLVEIGELARKAAEAFPELAEKAAEAANLAALGLAKLASGATAAEGKKAMEKAEELAKELKKAL
B33: design_611_394c5ea9-a0d3-47c4-9d48-89ba6a28fdd0_881_dldesign_0_cycle1_af2pred (protein)
chain: GAAEAAKALAKGVAASVKRLAKEGLEEAKKDPEKGRAILENAKTFAEAVKATDPEIGDKALKYVEEAKKEAEKIVKE
B34: design_611_394c5ea9-a0d3-47c4-9d48-89ba6a28fdd0_1451_dldesign_0_cycle1_af2pred (protein)
chain: AQAIEVANKTAAAMKKQAEALAAEGEANPETAWKHYETAAKLYEIAADMVAAAGGDPAVAAALKAKAAEYKAKAKAAKAA
B35: design_611_394c5ea9-a0d3-47c4-9d48-89ba6a28fdd0_1679_dldesign_0_cycle1_af2pred (protein)
chain: GEELEKAKEEAEKLTDLAKALAAQGTPLGKAAANAMSDSAVKIVLDTAKKLGKEEEGKKYADEIKAATAAALAA
B36: design_611_394c5ea9-a0d3-47c4-9d48-89ba6a28fdd0_1283_dldesign_0_cycle1_af2pred (protein)
chain: DTAAAQGLLAGVQAFTRRRFEAAERALRAGDREAMLAAARDLETAADIAEATAKQVPPALAAQAQALAKQARERAEEARRAAEA
B37: design_611_394c5ea9-a0d3-47c4-9d48-89ba6a28fdd0_2429_dldesign_0_cycle1_af2pred (protein)
chain: GPERAELLRNAARQAEEAIRKGDESPDGVLYYTAAALIVANAIGDPELRAKAQAAAALSPEEARKVAEELRELALERARELA
B38: design_611_394c5ea9-a0d3-47c4-9d48-89ba6a28fdd0_705_dldesign_0_cycle1_af2pred (protein)
chain: AEAQEQAKKEYEKAKAVADAALATAKATGDVTAQQAKVLDAAIEAAKKAQELGDGETANKVMQVATKAMTAMAAAG

Each binder was assayed against CD276, Q5ZPR3.
Chain of CD276, Q5ZPR3 (Q5ZPR3 whole entry): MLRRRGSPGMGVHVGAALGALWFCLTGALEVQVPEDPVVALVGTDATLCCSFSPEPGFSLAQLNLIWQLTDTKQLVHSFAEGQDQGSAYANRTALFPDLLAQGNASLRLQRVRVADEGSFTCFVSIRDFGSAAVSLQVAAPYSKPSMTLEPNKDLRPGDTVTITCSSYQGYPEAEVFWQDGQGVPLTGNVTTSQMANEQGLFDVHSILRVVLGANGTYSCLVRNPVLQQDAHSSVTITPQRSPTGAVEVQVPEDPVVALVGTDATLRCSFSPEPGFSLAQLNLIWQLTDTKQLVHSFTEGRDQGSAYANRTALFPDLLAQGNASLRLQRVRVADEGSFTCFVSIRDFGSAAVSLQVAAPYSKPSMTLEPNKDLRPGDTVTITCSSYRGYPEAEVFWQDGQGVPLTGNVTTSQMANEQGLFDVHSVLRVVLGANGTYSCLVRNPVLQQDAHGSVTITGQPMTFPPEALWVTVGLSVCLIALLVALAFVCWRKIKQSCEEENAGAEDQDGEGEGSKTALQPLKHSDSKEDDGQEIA

Binding in a display sort, inactive:
B1 not found, B2 not found, B3 not found, B4 not found, B5 not found, B6 not found, B7 not found, B8 not found, B9 not found, B10 not found, B11 not found, B12 not found, B13 not found, B14 not found, B15 not found, B16 not found, B17 not found, B18 not found, B19 not found, B20 not found, B21 not found, B22 not found, B23 not found, B24 not found, B25 not found, B26 not found, B27 not found, B28 not found, B29 not found, B30 not found, B31 not found, B32 not found, B33 not found, B34 not found, B35 not found, B36 not found, B37 not found, B38 not found
